The sample as a whole holds a higher share of hits than the screen did.
NS1 function inh – blocks influenza NS1 protein function. actives 0.4% (n = 270,000). Potency, µM (doses to about 46.1 µM). AID 2326; calls by dose curve; note: actives are rising curves; nearly all actives have a fitted effect of over 50% in size
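Recovery from NS1-induced slow growth read by OD600 in budding yeast switched to galactose assay medium (pH 6.0, -URA) at 1:100 dilution. Compound 23 nl per well; the matching strain lacking NS1 serves as control.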
Cruzain inh Det – cruzain (T. cruzi) inhibition with detergent | P25779 | purified cruzain, Z-FR-AMC fluorescence, 0.01% Triton | Potency, µM, hits mostly inhibitors | actives 0.43% (n = 200,000); note: nearly all actives have a fitted effect of over 40% in size
Target sequence (P25779 123-467 limits assumed): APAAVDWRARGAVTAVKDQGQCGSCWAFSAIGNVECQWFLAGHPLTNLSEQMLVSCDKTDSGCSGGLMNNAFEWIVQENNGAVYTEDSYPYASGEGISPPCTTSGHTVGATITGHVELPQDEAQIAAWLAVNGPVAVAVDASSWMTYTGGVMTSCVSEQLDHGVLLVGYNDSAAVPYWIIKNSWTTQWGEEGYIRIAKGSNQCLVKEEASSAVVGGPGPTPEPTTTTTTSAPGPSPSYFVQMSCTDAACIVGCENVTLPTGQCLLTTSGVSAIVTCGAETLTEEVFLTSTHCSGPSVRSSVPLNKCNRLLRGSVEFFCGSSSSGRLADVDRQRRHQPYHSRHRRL
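15 min RT preincubation of 1.5 nM cruzain with compound, then 2 uM Z-FR-AMC added; kinetic AMC fluorescence, 60 s delta. Triton X-100 0.01%, pH 5.5.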
Cruzain inh noDet – cruzain (T. cruzi) inhibition without detergent; P25779; purified cruzain, Z-FR-AMC fluorescence, no detergent; Potency, µM, hits mostly inhibitors; actives 2.3% (n = 200,000); AID 1476; note: nearly all actives have a fitted effect of over 40% in size
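Detergent-free condition (0.00005% Triton X-100) in acetate buffer pH 5.5 with DTT. 1.5 nM enzyme and compound were pre-mixed 15 min, then 2 uM Z-FR-AMC substrate added; reaction progress from fluorescence change between first and third reads (60 s).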
Papain counter – counter-screen for cruzain inhibitors: papain inhibition. actives 41% (n = 410). purified papain, Z-FR-AMC fluorescence cleavage. AID 2161. Potency, µM, actives largely listed as inhibitors. shares compounds with Cruzain inh Det; note: nearly all actives have a fitted effect of over 35% in size
Target sequence (P00784 whole entry, looked up): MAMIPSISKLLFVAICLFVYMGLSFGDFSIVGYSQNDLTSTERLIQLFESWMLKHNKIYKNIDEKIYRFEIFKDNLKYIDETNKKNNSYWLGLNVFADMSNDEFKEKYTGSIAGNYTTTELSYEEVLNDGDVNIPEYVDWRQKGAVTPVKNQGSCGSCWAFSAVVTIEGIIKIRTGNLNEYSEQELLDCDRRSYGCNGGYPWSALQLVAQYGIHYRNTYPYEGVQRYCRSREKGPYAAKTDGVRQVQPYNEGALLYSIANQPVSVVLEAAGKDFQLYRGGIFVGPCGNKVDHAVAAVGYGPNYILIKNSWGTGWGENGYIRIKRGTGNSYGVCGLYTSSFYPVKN
Hits are given with their value; – = inactive; ? = inconclusive; · = no result shown. Unless noted, calls come from the whole dose curve; as a rule, active = well fitted curve in the direction sought with a large enough effect; inconclusive = small, poorly fitted or top-dose-only effect, or another doubt; inactive = no such curve, though single readings can be large; an effect the other way counts as inactive or inconclusive.

SMILES | NS1 function inh | Cruzain inh Det | Cruzain inh noDet | Papain counter
NC(=O)c1cc(S(=O)(=O)N2CCN(c3cccc(C(F)(F)F)c3)CC2)cs1 | · | – | ? | ·
CCCN1C(=O)/C(=C\C=C2/C=CN(CC)c3ccccc32)SC1=S | – | – | – | ·
O=C(c1ccc(F)cc1)C1CCN(C(=O)c2ccccc2F)CC1 | – | · | · | ·
CCOc1nc(C#N)nc(N(c2ccccc2)c2ccccc2)n1 | · | · | · | –
CCOc1ccc(NC(=O)C2CCCN(S(=O)(=O)c3c(C)noc3/C=C/N(C)C)C2)cc1 (stereo unspecified) | · | – | ? | ·
O=C(Nn1c(O)c(C=C2N=c3ccccc3=N2)sc1=S)c1ccccc1 | – | – | – | ·
CCN(CCCNc1ncnc2nc[nH]c12)c1cccc(C)c1 | – | – | – | ·
CCCn1c(CNC(=O)c2cccs2)nc2ccccc21 | – | – | – | ·
CCCCn1c2ccc(C)cc2c2nnc(SCCN3CCCCC3)nc21 | – | · | · | ·
CCOc1ccc(OCC(=O)Nc2ccc(N3CCCCC3)cc2)cc1 | – | · | · | ·
CCc1cc2c(=O)oc(-c3ccccc3F)nc2s1 | – | · | · | ·
Cc1ccc(S(=O)(=O)N[C@@H](CCCCN)C(=O)CCl)cc1 | – | 0.79µM | 1µM | 4µM
CC(C)CC(=O)Nc1ccc2c(c1)nc(CCN1CCCCC1)n2C | – | · | · | ·
Cc1c(C(=O)NCCC2=CCCCC2)oc2ccc(S(=O)(=O)N3CCC4(CC3)OCCO4)cc12 | – | – | ? | ·
Cc1ccc(OCCCn2c(CCNC(=O)C3CCCCC3)nc3ccccc32)cc1 | · | · | · | 25µM
CCCc1cc(=O)oc2cc(OCC(=O)NCC3CCC(C(=O)O)CC3)ccc12 (stereo unspecified) | – | · | · | ·
COC(=O)CCCC1=CC2=CC(=O)C(C)(OC(=O)c3cccs3)C(=O)C2=CN1CCc1ccccn1 (stereo unspecified) | – | · | · | ·
Cc1oc(=O)c(NC(=O)c2ccc(Cl)cc2)cc1C(=O)c1ccccc1 | – | 2.5µM | 2µM | –
Cc1cc(C)c(NC(=O)Cn2c(=O)nc(-c3ccccc3)c3cc(Cl)ccc32)c(C)c1 | · | – | – | ·
COc1ccc(C(=O)Oc2cc(N)n(S(=O)(=O)c3ccc(C)cc3)n2)cc1 | – | · | · | ·
COc1ccc(OC)c(CCNc2nccn(-c3ccc(C)c(C)c3)c2=O)c1 | · | – | – | ·
COc1ccc(/C=N/Nc2ncc(C(F)(F)F)cc2Cl)cc1OC | – | – | – | ·
O=C(NCc1ccccc1)NC1CCS(=O)(=O)C1 (stereo unspecified) | – | · | · | ·
COc1ccc(-c2nnc3sc(-c4ccccc4OC)nn23)cc1 | – | – | ? | ·
O=C(CSc1nc(Nc2ccccc2)c2ccccc2n1)c1ccc(Cl)cc1 | · | – | ? | ·
SMILES | NS1 function inh | Cruzain inh Det | Cruzain inh noDet | Papain counter
COc1ccc(-c2nc3ccccc3n3c(-c4cccc(C)c4)c4c(=O)n(C)c(=O)n(C)c4c23)cc1OC | · | – | – | ·
COc1ccccc1C(=O)Nc1ccc2c(c1)nc(CCNC(=O)c1ccccc1)n2C | – | · | · | ·
O=S(c1ccsc1)c1ccsc1 | – | – | – | ·
Cc1cccc(Nc2nc(C#N)nc(NC3CCCC3)n2)c1 | · | · | · | 0.45µM
CC(C)OCCCn1c(=O)c2ccccc2n2c(-c3ccccc3F)nnc12 | · | – | – | ·
c1ccc(C2=Nn3c(Cn4nnc5ccccc54)nnc3SC2)cc1 | – | · | · | ·
Cn1nc(-c2cccnc2)nc2c(=O)n(C)c(=O)nc1-2 | · | · | · | –
Cc1ccc(C(=O)c2cn(Cc3ccccc3)c3ccccc3c2=O)cc1 | · | – | – | ·
CCOC(=O)CSc1nc2ccccc2c(=O)n1CCN1CCOCC1 | – | – | – | ·
COc1ccc(CN2C(=O)c3ccccc3C2C(=O)NCc2cccnc2)c(OC)c1 (stereo unspecified) | – | – | – | ·
Cc1ccccc1OCCCCn1c(CCNC(=O)C2CCCCC2)nc2ccccc21 | · | · | · | 11µM
c1ccc(-c2ccc(CN3C[C@@H]4C(c5ccccc5)C5(c6ccccc6)CC4(C5)[C@H]3c3ccccc3)cc2)cc1 (stereo partly specified) | – | – | – | ·
COc1ccc(C(c2nnnn2C2CCCCC2)N2CCN(c3ccccc3)CC2)cc1 (stereo unspecified) | – | – | – | ·
CCOC(=O)N1CCC(NC(=O)Cc2ccccc2)CC1 | – | · | · | ·
CN1CCN(c2ncc3ncc(=O)n(CCc4ccccc4)c3n2)CC1 | · | – | – | ·
O=C(NNS(=O)(=O)c1ccccc1)Nc1ccc(F)cc1 | – | · | · | ·
N#C/C(=C\c1c[nH]c2ccccc12)C(N)=O | – | · | · | ·
CCc1ccc2[nH]c(=O)c(CN(Cc3cccnc3)Cc3nnnn3Cc3ccccc3)cc2c1 | · | · | · | –
CCOc1cc([C@H]2[C@@H]3CCCC[C@]3(O)CCN2CC(=O)NCc2ccco2)ccc1O | – | – | – | ·
O=C(O)c1ccc2nc(-c3ccccc3)sc2c1 | – | – | – | ·
COc1ccc2[nH]c3c(NCCN4CCCCC4)ncnc3c2c1 | – | 16µM | 13µM | –
Cc1ccc(CC(=O)NCCS(=O)c2ccc(Cl)cc2)cc1 (stereo unspecified) | – | – | – | ·
CCn1cnc2c(Nc3cc(F)cc(F)c3)nc(C#N)nc21 | · | · | · | 0.3µM
COc1cccc(-c2ccc(NC(=O)C3CCCN(CCCn4cccn4)C3)cc2)c1 (stereo unspecified) | – | · | · | ·
N#Cc1nc(Nc2cccc([N+](=O)[O-])c2)nc(NC2CCCC2)n1 | · | · | · | 2.8µM
SMILES | NS1 function inh | Cruzain inh Det | Cruzain inh noDet | Papain counter
Cc1ccc(Cl)cc1N1CCN(S(=O)(=O)c2ccc(-c3cnc(C4CC4)o3)cc2)CC1 | · | – | – | ·
Cn1nc(-c2ccc(F)cc2)nc2c(=O)n(C)c(=O)nc1-2 | · | · | · | –
CCCn1c(N)c(C(=O)COC(=O)CCS(=O)(=O)c2ccc(C)cc2)c(=O)[nH]c1=O | – | · | · | ·
Clc1ccccc1NN(Cc1ccncc1)c1ccccc1Cl | – | – | – | ·
Cc1ccc(OCCCCn2c(CCNC(=O)C3CCCCC3)nc3ccccc32)cc1 | · | · | · | 32µM
COc1ccc(N=Cc2nc(-c3ccccc3)oc2OC(=O)c2ccccc2)cc1 | – | 10µM | 16µM | –
CCCC(=O)Nc1nc2c(C)c(Cl)ccc2s1 | – | · | · | ·
O=C(NCCCc1nc2ccccc2n1Cc1ccc(F)cc1)C1CCCCC1 | · | – | – | ·
O=C(CSc1nc2ccccc2c(=O)n1-c1ccccc1F)Nc1ccc2c(c1)CCC2 | ? | – | ? | ·
CCOc1cccc(OCC)c2c(C)[n+](CC3CCCO3)c(C)c1-2 (stereo unspecified) | – | – | – | ·
Cc1ccc(NCc2cc3cc4c(cc3n(CC(=O)Nc3ccc(C)cc3)c2=O)OCCO4)cc1 | · | – | ? | ·
O=C(Nc1nc2c(ccc3ccccc32)s1)c1ccco1 | – | – | – | ·
COc1ccc(NC2CCCN(C(=O)c3cccnc3SC)C2)cc1OC (stereo unspecified) | – | · | · | ·
CCOC(=O)c1ccc(NC(=O)c2ccc3c(c2)NC(=O)c2ccccc2S3)cc1 | · | – | – | ·
CCCCCCc1cc2cc(C(=O)OCC)c(=O)oc2cc1O | – | · | · | ·
Cc1cc(C)c2c(=O)cc(C(=O)Nc3sc4c(c3C(=O)NCc3ccco3)CCCC4)oc2c1 | · | – | – | ·
Cc1nc(Cl)nc(N(C)c2ccccc2)c1[N+](=O)[O-] | – | · | · | ·
CCOC(=O)Nc1ccc(OC)cc1S(=O)(=O)N1CCCCC1 | – | – | – | ·
CC1CCCN(c2ccc(C(=O)OCC(=O)N3c4ccccc4Sc4ccccc43)cc2[N+](=O)[O-])C1 (stereo unspecified) | – | – | 4µM | –
O=C(O)c1cccc(NC(=S)N/N=C/c2cccnc2)c1 | – | · | · | ·
N#Cc1cc(-c2ccccc2)nnc1Sc1ccc(F)cc1 | – | – | – | ·
CCCCN(CC)C(=O)Cn1c(=O)n(-c2ccc(OCC)cc2)c(=O)c2c3c(sc21)CCC3 | · | – | – | ·
COc1cc2oc(=O)cc(-c3cccc(-c4ccc(C(C)=O)cc4)c3)c2c(OC)c1OC | · | – | – | ·
COc1ccc(C)cc1NC(=O)NC1CCCCCCC1 | – | · | · | ·
